Sampled rows, rich in hits. Any-hit rate of the full collection: about 2%.
TexasRed fluor = Texas Red fluorescence interference in TRb-SRC2 counter-screen; TRb/SRC2 Texas Red total fluorescence interference; Potency, µM (top dose mostly 106 µM), for the others: at the highest dose fluorescence change, negative = quenching; hit rate 0.29% among 280,000; AID 1479; active = well fitted curve in either direction with a large enough effect; inconclusive = small, poorly fitted or top-dose-only effect; note: potency is the fitted concentration of half-maximal effect; % is set by controls: 0 for no effect and ±100 for the full control effect
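Human TRb ligand-binding domain at 0.6 uM with 20 nM Texas Red SRC2 peptide in Tris buffer containing 1 uM T3 and 5% DMSO, incubated with compound 5 h at ambient temperature. Total fluorescence (555/632 nm) calculated as parallel + 2 × perpendicular.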
KDM4E inh = inhibitors of human JMJD2E histone demethylase; B2RXH2; JMJD2E catalytic domain, FDH-coupled NADH fluorescence (FDH is formaldehyde dehydrogenase); Potency, µM (series often up to 57.1 µM), without a hit: top-dose activity change, negative = inhibition, usual class: inhibitors; hit rate 1.6% among 230,000; AID 2147; active = well fitted inhibition curve with a large enough effect, not every such curve was filed as active; inconclusive = small, poorly fitted or top-dose-only effect, or another doubt; inactive = no such curve, though single readings can be large or run the other way;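 note: potency is the fitted concentration of half-maximal effect; 0% = wells with enzyme and -100% = buffer wells without enzyme; nearly all actives have a fitted effect of over 50% in size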
HTT ATP protect = Huntington cell model cytoprotection by ATP luminescence; PC12 HTT-Q103 induced, cytoprotection, ATP luminescence, 40 h; Potency, µM (doses to about 56.4 µM), for the others: cytoprotection (ATP increase), actives largely listed as activators; hit rate 0.14% among 230,000; AID 1471; note: potency is the fitted concentration of half-maximal effect; % of control where 0% means no effect; nearly all actives have a fitted effect of over 45% in size
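PC12 cells with ecdysone-inducible HTT exon 1 Q103-GFP, induced with 100 nM tebufenozide and co-treated with library compounds in a dose series (1536-well, 1500 cells/well). Cytoprotection read as ATP content by ATPlite luminescence.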
Coupling enz = coupling enzyme interference in Giardia aldolase counter-screen; coupling enzyme system counterscreen, AmpLite Red fluorescence; activity change, negative = inhibition, % at 58.2 µM, hits read low; hit rate 0.67% among 290,000; in the data active = activity change below about -30%; note: % is set by controls: 0 for no effect and ±100 for the full control effect
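Compounds tested against the coupling enzymes alone at 57.5 uM final; readout was AmpLite Red fluorescence (525/598 nm) after 20 min at RT.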
HTT aggregate = mutant huntingtin aggregation inhibition; PC12 HttQ103-GFP aggregates, Acumen cytometry, 40 h; Potency, µM (top dose mostly 46.1 µM), for inactives: at the top dose activity change, negative = inhibition, most hits filed as inhibitors; hit rate 1.1% among 220,000; note: potency is the fitted concentration of half-maximal effect; % is set by controls: 0 for no effect and ±100 for the full control effect; nearly all actives have a fitted effect of over 60% in size
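Multiplexed with ATP-based cell death, this channel scores GFP aggregates in PC12 cells expressing inducible HTTex1-Q103-GFP. Induction used 100 nM tebufenozide; compounds were tested in concentration series.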
TRb SRC2 PPI = disrupts binding of human TR beta to SRC2; TRbeta-SRC2 peptide binding, fluorescence polarization; receptor liganded with 1 µM T3; hit rate 0.065% among 280,000; Potency, µM (top dose mostly 106 µM), without a hit: top-dose activity change, negative = inhibition, hits mostly inhibitors; AID 1469;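 note: potency is the fitted concentration of half-maximal effect; plate controls were bound peptide for no effect and peptide without receptor for full effect; nearly all actives have a fitted effect of over 50% in size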
Target sequence (P10828 whole entry, looked up): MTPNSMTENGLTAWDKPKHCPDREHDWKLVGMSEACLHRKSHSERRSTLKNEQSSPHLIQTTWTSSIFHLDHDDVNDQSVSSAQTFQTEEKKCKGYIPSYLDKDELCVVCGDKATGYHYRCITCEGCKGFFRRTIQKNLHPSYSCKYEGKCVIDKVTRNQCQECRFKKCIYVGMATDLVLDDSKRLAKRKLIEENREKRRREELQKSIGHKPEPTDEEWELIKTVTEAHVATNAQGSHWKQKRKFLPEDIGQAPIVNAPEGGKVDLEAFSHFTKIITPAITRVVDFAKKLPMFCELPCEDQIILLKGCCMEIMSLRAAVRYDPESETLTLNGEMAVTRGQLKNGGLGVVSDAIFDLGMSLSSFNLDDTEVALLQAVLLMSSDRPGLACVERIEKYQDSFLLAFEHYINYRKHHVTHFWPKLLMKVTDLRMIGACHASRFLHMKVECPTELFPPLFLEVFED
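Decrease in fluorescence polarization of 20 nM Texas Red SRC2 coactivator peptide flagged inhibition of its binding to 0.6 uM TRb LBD; 1 uM T3 included, incubation 5 hr, ex 555/em 632 nm.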
Numbers without * were called inactive; ? = inconclusive; nt = no result given; [ ] = remark or other dose. Unless noted, calls come from the whole dose curve; as a rule, active = well fitted curve in the direction sought with a large enough effect; inconclusive = small, poorly fitted or top-dose-only effect, or another doubt; inactive = no such curve, though single readings can be large; an effect the other way counts as inactive or inconclusive.

SMILES	TexasRed fluor	KDM4E inh	HTT ATP protect	Coupling enz	HTT aggregate	TRb SRC2 PPI
CCOC(=O)C1CCN(Cc2ccc(F)cc2)CC1	-2%	-3%	33%[10 µM]	2	-18%	-13%
CNS(=O)(=O)c1cc(-c2nnc(Nc3ccc(NC(C)=O)cc3)c3ccccc23)ccc1C	nt	nt	nt	-1	nt	nt
O=C(CSc1ncccn1)N/N=C/c1cccc(OC2CSC2)c1	0%	4%	-41%	-3	-2%	-8%
Fc1ccc(CN(Cc2ccccc2)C(c2cccs2)c2nnnn2C2CCCCC2)cc1 (centres undefined)	-2%	-5%	-2%	0	25µM*	-5%
CCCOc1cc(C)c(S(=O)(=O)n2ccc(C)n2)cc1C	-4%	2%	-17%	0	13µM*	-14%
O=C(c1ccc(CS(=O)(=O)c2c(Cl)cccc2Cl)o1)N1CCCC1	-7%	-4%	-6%	0	-4%	2%
C=CCOc1ccccc1CNc1ccc2c(c1)OCCO2	-1%	?	-168%	-37*	14µM*	-3%
CC1(C)OC[C@@H]2O[C@@]3(C(=O)O)OC(C)(C)O[C@H]3[C@@H]2O1	5%[201 µM]	nt	nt	nt	nt	2%[201 µM]
COc1c(O)cccc1/C=N/NC(=O)Cn1ccnc1C	-1%	10µM*	3%[10 µM]	-2	16%[9.22 µM]	-2%
Cc1ccc(N(C)C(=O)c2cc(S(=O)(=O)N3CCc4ccccc43)cn2C)cc1	nt	nt	nt	1	nt	nt
Cc1ccc(C(=O)Cn2c(NCCO)nc3ccccc32)cc1	-7%	-3%	-26%[10 µM]	-2	-11%	-2%
COc1cc(CN(C(=S)NCC(=O)NC2CC2)C2CCCC2)cc(OC)c1OC	0.089µM*[quencher]	-3%	9%[10 µM]	6	3%	?
Nc1ncnc2oc(-c3ccco3)c(-c3ccco3)c12	?	?	-4%[1.9 µM]	-31*	10%	-5%
O=C(c1cnn(C(=O)COc2ccc(Cl)cc2)c1)c1ccccc1O	-2%	-6%	35%[10 µM]	-11	-28%	4%
CCOC(=O)CCN1C(=O)[C@H]2[C@H]3[C@H](O)[C@H](O)C/C(=N/NC(=O)OCc4ccccc4)[C@@H]3CC[C@@H]2C1=O	0%[11.2 µM]	nt	0%[10 µM]	1	nt	-2%[11.2 µM]
CN(C)CCCN(Cc1ccccc1)C(=S)Nc1cccc(C(F)(F)F)c1	-2%	2%	nt	1	0.0006µM*	-2%
O=C(Nc1ccc(Cl)c(Cl)c1)Nc1nnc(-c2ccncc2)s1	0%	?	-3%[10 µM]	3	?	-3%
COC(=O)/C(=C/c1c[nH]c2ccccc12)NC(C)=O	1%	20µM*	19%[10 µM]	0	25%	2%
CNC(=O)COc1ccc(Nc2nnc(-c3ccc(C)c(S(=O)(=O)NC(C)(C)C)c3)c3ccccc23)cc1	0.2µM*[quencher]	nt	nt	nt	nt	-8%
CC1Oc2ccccc2C=C1/C=C1/SC(N2CCOCC2)=NC1=O (centres undefined)	-2%	6%	-23%	-44*	11%	0%
O=C(O)CCNc1ccc2c(c1)OCCO2	-2%	4%	-27%	-41*	?	8%
Cc1ccc(OCCNS(=O)(=O)c2ccc(N3CCCC3=O)cc2)cc1C	-3%	0%	-16%	2	?	5%
Cc1cccc(N2CCN(S(=O)(=O)c3ccc4oc(=O)c5ncn(C)c5c4c3)CC2C)c1 (centres undefined)	0%	nt	nt	nt	nt	1%
NC1=CC(=O)c2cccc3cccc1c23	-2%	?	-107%	-34*	?	0%
COc1ccc(OCC(=O)NNc2c3ccccc3nc3ccccc23)cc1	-8%	?	22%[10 µM]	1	11µM*	-2%
SMILES	TexasRed fluor	KDM4E inh	HTT ATP protect	Coupling enz	HTT aggregate	TRb SRC2 PPI
Cc1ccc(N(C)C(=O)C2CCCN(c3ncnc4c3nc3n4CCCCC3)C2)cc1C (centres undefined)	20µM*[quencher]	nt	nt	nt	nt	-5%
Cc1cc(C(=O)N/N=C/c2ccc(Cl)c([N+](=O)[O-])c2)c(C)n1-c1ccc(F)cc1	-5%	22µM*	-13%[10 µM]	7	?	5%
CCN1CCc2c(sc(NC(=O)c3ccc(S(=O)(=O)N4CCCC(C)C4)cc3)c2C(=O)OC)C1 (centres undefined)	-2%	nt	nt	nt	nt	6%
Cc1ccc(-c2nc(CCNC(=O)C(=O)Nc3ccc(F)cc3F)cs2)cc1	1%	nt	nt	nt	nt	5%
CCc1nc(N)c(C#N)c(-c2cccnc2)c1C	2%	-23%	0%	1	12%	-15%
CCn1c(CN2CCC(C)CC2)nc2cc(NC(=O)COc3ccc(Cl)c(C)c3)ccc21	4%	nt	nt	nt	nt	-7%
Cc1ccc(CNC(=O)CCCN2C(=O)c3cccnc3Oc3ccc(Cl)cc32)cc1	18µM*[quencher]	nt	nt	nt	nt	-9%
CC(=O)N1CCN(C(=O)CSc2nc3c(cnn3-c3ccccc3)c(=O)[nH]2)CC1	2%	4%	3%	-11	21%	12%
Cc1cc(=O)n(CCCO)c(O)c1C#N	0%	?	-24%	-38*	4%	5%
COc1ccc(-c2c3c(=O)n(C)c(=O)n(C)c3c3n2-c2ccccc2NC3c2ccc(OC)cc2)cc1 (centres undefined)	0%	nt	nt	nt	nt	3%
Clc1ccccc1-c1nnc2sc(CCc3ccccc3)nn12	1%	1%	-16%[0.074 µM]	0	-33%	-24%
